Bioassay records deposited in PubChem BioAssay by National Center for Advancing Translational Sciences (NCATS).
KDM5B inhibitor: Primary screen for KDM5B Histone Demethylases FDH-coupled qHTS; AID 1347165, 2019; hit rate 2.6% among 220,000; KDM5B demethylase, FDH-coupled NADH fluorescence (FDH is formaldehyde dehydrogenase); Potency, µM (titrated, usually from 57.7 µM), usual class: inhibitors; active = well fitted inhibition curve with a large enough effect; note: nearly all actives have a fitted effect of over 70% in size
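Inhibition is measured as reduced NADH fluorescence generation from FDH coupling to formaldehyde release. Truncated KDM5BΔAP at 200 nM final acts on H3K4me3 peptide (12.5 µM in substrate mix) in pH 7.5 HEPES buffer with Tween-20, 30 min, room temperature.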
Numbers stand for hits; – = inactive. This excerpt belongs to a sample that is enriched for hits.

SMILES	KDM5B inhibitor
Cc1nc(-c2ccccc2)n(Cc2cc(=O)n3ccccc3n2)c(=O)c1CCO	22µM
O=C(Nc1cccn2cnnc12)c1ccc(S(=O)(=O)NCCO)cc1	28µM
Cc1cccc(-c2nnn3c2nc(NCCC(C)C)c2ccccc23)c1	–
Cc1ccc(NC2CCCN(C(=O)CN3CC(=O)NC3=O)C2)cc1C (stereo not given)	–
COCc1nc(C2CCCN(C(=O)c3ccc(C)cc3)C2)no1 (stereo not given)	–
Cc1ccc(CCNC(=O)c2cc(-c3ccc(Cl)cc3)n[nH]2)cc1	–
Fc1ccc(NN=C2c3ccccc3-c3ccccc32)cc1	–
O=C(CCC[C@H]1NC[C@@H]2C[C@H]1CN(Cc1ccccc1)C2)NCCCn1cccn1	–
CC(C)c1cc(C(=O)N2CCC(C(=O)N3CCCCCC3)CC2)c2ccccc2n1	–
CN1C(=O)c2cccn2CC1C(=O)Nc1cccc(Cl)c1 (stereo not given)	–
O=C(CSc1nnc2ccc(-c3ccc(Br)cc3)nn12)NCc1ccc2c(c1)OCO2	–
CC(OC(=O)c1cc(C2CC2)nn1-c1ccccc1)C(=O)Nc1ccc(N(C)C)cc1 (stereo not given)	–
O=C(NC1C[C@H]2CC[C@@H](C1)N2S(=O)(=O)c1ccc(Cl)s1)c1ccncc1 (stereo not given in full)	–
CN(c1cc(=O)c2ccnc(-c3cccc(C(F)(F)F)c3)c2o1)C1CCOCC1	28µM
CCOc1ccccc1-c1noc(-c2nnn3c2COC(c2ccc(OC)cc2)C3)n1 (stereo not given)	18µM
Nc1c(N(Cc2ccco2)C(=O)COc2ccc3ccccc3c2)c(=O)[nH]c(=O)n1Cc1ccccc1	–
CC(=O)c1cccc(NC(=O)C(C)Sc2cc(Cl)ccc2Cl)c1 (stereo not given)	–
FC(F)(F)c1ccc(Cl)c(N/N=C/c2cccc3ccccc23)c1	–
O=C(N[C@H]1CO[C@H]2[C@@H]1OC[C@@H]2n1cc(CC2CCCCC2)nn1)C1CC1	–
Cc1cc(=O)oc2c(C)c(OCC(=O)Nc3nc4ccccc4[nH]3)ccc12	–
CCOc1ccc(CNCc2ccco2)cc1Cl	–
COc1ccc(-c2nnc3ccc(N4C[C@@H](C)O[C@@H](C)C4)nn23)nc1	–
O=C(Cn1cnc2ccccc2c1=O)Nc1ccc(Cl)c(S(=O)(=O)N2CCOCC2)c1	–
Cn1nc(C2CCNC2)c2c(C(=O)N3CCC(F)CC3)cc(C3CC3)nc21 (stereo not given)	79µM
CCn1c(N2CCC(C(=O)Nc3ccc(C(C)C)cc3)CC2)cc(=O)n(C)c1=O	–
SMILES	KDM5B inhibitor
COc1ccc(NS(=O)(=O)c2ccc3oc(SC(C)C(=O)N4CCC(C)CC4)nc3c2)cc1 (stereo not given)	–
CN1CCN(C(=O)[C@@H]2CCC[C@@H](NCc3cccc4c3OCO4)CN(C)C(=O)C2)CC1	–
Cc1ccc(-c2csc(/C=C/c3ccc(C(F)(F)F)cc3)n2)cc1	–
CCOc1ccccc1CN1CCNC(=O)C1CC(=O)NCc1ccccn1 (stereo not given)	–
CC(C)N[C@H]1C[C@@H](Cc2cc(CC3CCCCC3)on2)C1(C)C	–
O=C(Nc1ccc(-c2nnc3n2CCCC3)cc1)C1CCCC1	–
COc1ccc(S(=O)(=O)Nc2cc(C)cc(C)c2)c2cccnc12	–
O=C(c1ccncc1)N1CCc2nc3cc(-c4ccccc4Cl)[nH]n3c(=O)c2C1	15.8µM
CCOC(=O)C1(Cc2ccc(Cl)cc2)CCN(C(=O)CC2=CCCCC2)CC1	–
CN1CCOc2c(C(=O)NCc3cccnc3)cc(-c3ccccc3F)cc21	25µM
CC(=O)NC1(C)CCCN(Cc2ccc(Oc3ccccc3)cc2)C1 (stereo not given)	–
CCCCCCn1nc(C(=O)Nc2ccc(OC)c(OC)c2)c2ccccc2c1=O	–
Cn1c(-n2cccc2)c(-c2c(-c3ccc(Cl)cc3)[nH]c3c2c(=O)[nH]c(=O)n3C)c(=O)[nH]c1=O	–
O=C(Nc1cc(F)ccc1F)N1CCOc2ccc(CN3CCc4ccccc4C3)cc2C1	–
COCCOCC1(CNC(=O)C2CCOCC2)C[C@@H](O)[C@@H](O)C1 (stereo not given in full)	–
CCc1cc(C(=O)Cc2csc(-c3ccccc3)n2)c(O)cc1O	–
N#CC1CCN(C(=O)c2nc(-c3cccc(C(F)(F)F)c3)c3ccccn23)CC1	14µM
CCCN1CCC(NC(=O)c2csc3c2CCCC3)CC1	–
CN(Cc1noc2c1CCCC2)C(=O)Cn1cccc(C(F)(F)F)c1=O	–
COC(=O)CNC(=O)C1CCc2nnc(C3CCN([S+](=O)([O-])c4ccccc4)CC3)n21 (stereo not given)	–
COCC(C)n1c(C)cc(C(=O)COC(=O)Cn2cnc3c2c(=O)n(C)c(=O)n3C)c1C (stereo not given)	–
COc1ccc(C(=O)NCc2nnc3ccc(-c4ccc(C)c(C)c4)nn23)cc1F	32µM
O=S(=O)(NCCc1csc2nc(-c3cccc(F)c3)nn12)c1ccc2c(c1)CCCC2	–
Cc1ccc(C)c(C(=O)NCc2nnc3ccc(-c4ccc(C)c(C)c4)nn23)c1	14µM
COc1ccc(-c2cc(-c3cccnc3)cn3cncc23)cc1	40µM
SMILES	KDM5B inhibitor
O=[N+]([O-])c1ccccc1/C=C/C=N/Nc1nc(Cl)c(Cl)cc1Cl	–
CC(=O)Nc1cccc(C(=O)NCCn2ccn3nc(-c4ccc(F)cc4)cc3c2=O)c1	–
Cn1nc(C(=O)Nc2cccc(Cl)c2)c2c1-c1ccsc1CC2	–
N#C/C(=C/c1ccccc1OC(F)F)c1ccccn1	–
COc1cc(/C=N/O)cc(Cl)c1OC(C)=O	–
Cc1ccc(-n2nc(C(=O)Nc3ccc(C)c(F)c3)c(=O)n(C)c2=O)cc1	–
COc1ccc(C2Cn3nnc(-c4nc(-c5ccccc5Cl)no4)c3CO2)cc1 (stereo not given)	–
O=C1CCCCC(CNC(=O)C2(c3ccccc3)CC2)N1 (stereo not given)	–
O=C(NCc1ccc2c(c1)OCO2)C1CN(Cc2ccccc2)C(=O)N1 (stereo not given)	–
CN(C(=O)C(c1ccccc1)c1ccccc1)c1nc2ccccc2o1	–
O=C(CC1C=CCC1)NCc1cccs1 (stereo not given)	–
c1ccc(CCCNc2ncncc2-c2nc(-c3ccccc3)no2)cc1	28µM
Cc1oc(-c2ccc(Cl)cc2)nc1CSc1nc2ccncc2[nH]1	–
Cc1[nH]c2ccc(Br)cc2c1C(=O)CCl	–
Cc1cc(C=O)c(C)n1C	–
O=C1CC(c2ccccc2)N(C(=O)C2CC2)CCCN(C(=O)c2ccoc2)CCN1 (stereo not given)	–
CCc1noc(-c2ccn3c(CNC(=O)c4ccncc4)nnc3c2)n1	25µM
Cc1ccc(F)cc1-c1cccc(CCOc2cnc3c(ccn3CC(=O)O)c2)c1	35µM
Fc1ccc(CN2Cc3[nH]cnc3C[C@H]2c2nc(-c3ccccc3)no2)cc1	–
Cc1ccccc1[S+](=O)([O-])N1CC2(CN(CCOc3ccccc3)C(=O)O2)C1	–
COCCCNc1nc2c(S(=O)(=O)c3ccc(C)c(C)c3)nnn2c2ccccc12	79.4µM
CCn1c(SCC(=O)Nc2cc(C)c(Cl)cc2OC)nnc1-c1cccc(OC)c1	–
COc1ccccc1CNC(=O)c1ccc2c(c1)OCO2	–
CCn1c(CNC(C)c2ccc(Cl)c(Cl)c2)nc2cc(S(=O)(=O)N3CCOCC3)ccc21 (stereo not given)	–
O=C(c1cc(C2CC2)nc2onc(C3CCCN3)c12)N1CCCCC1 (stereo not given)	–
SMILES	KDM5B inhibitor
Cc1ccc(CN2CC[C@H](c3nc4cc(C)ccc4o3)C2)cc1	–
CC(C)CC(C)N(C)C(=O)CCc1c[nH]c2ccccc12 (stereo not given)	–
CCCCCCCCOC(=O)Nc1ccc(C)cc1	–
O=C([C@H]1CCC[C@H](O)C1)N1CCN(Cc2ccc(C(F)(F)F)cc2)CC1	–
C=C(C)COc1ccc(C(=O)N2CCN3C(=O)CN(C)C(=O)C3C2)cc1 (stereo not given)	–
CS(=O)(=O)Cc1ccc(C(=O)Nc2ccc(F)cc2F)cc1	–
CCCCc1nn2cc(-c3ccc(F)cc3)nc2s1	–
COc1ccc2c(C)c(CCC(=O)Nc3ccccc3N3CCCC3)c(=O)oc2c1	–
CC(NC(=O)c1cccc(S(=O)(=O)Nc2ccc(F)cc2)c1)c1ccccc1 (stereo not given)	–
CCOc1cccc2cc(-c3nnc(Nc4ccc(F)c(Cl)c4)s3)c(=O)oc12	–
CCN(CC)S(=O)(=O)NC(C)Cc1cccs1 (stereo not given)	–
O=C1Nc2ccccc2C(=O)N2CC[C@H](NS(=O)(=O)c3cccs3)[C@@H]12	–
